According to the supplement of paper PMC9177965:
Several values for one entry are separate records, joined by “and”; a condition that tells them apart may be missing. Identical values can stand only once.

test system: HT29 RNF43 G659fs (RNF43 659mut, CRISPR-edited); assay: cell viability activity relative to DMSO (negative = inhibition); higher = more viable cells (less growth inhibition); settings: 5 µM; 96 h
Method: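 Broad Repurposing Library primary screen at a single dose of 5 uM. HT29 sg-Ctrl and HT29 RNF43 G659fs CRISPR-edited isogenic cells were seeded at 2500 cells/well in 384-well plates in duplicate and treated for 96 h. Viability was read by CellTiter-Glo and reported as % activity relative to DMSO, with MG132 as the positive control (negative = growth inhibition).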

Row | Compound | cell viability activity
1 | Nc1ccc(-c2ccc3ncc4ccc(=O)n(-c5cccc(C(F)(F)F)c5)c4c3c2)cn1 | -63.8%
2 | COc1cc(F)c(F)c(Nc2ccc(I)cc2F)c1NS(=O)(=O)C1(C[C@H](O)CO)CC1 | -74.1%
3 | CCN(CC)CCOc1ccc(C(=C(Cl)c2ccccc2)c2ccccc2)cc1 | -98.4%
4 | CC(C)NC[C@@H](C(=O)N1CCN(c2ncnc3c2[C@H](C)C[C@H]3O)CC1)c1ccc(Cl)cc1 | -53.6%
5 | CCN(CC)Cc1ccc2cc(COC(=O)Nc3ccc(C(=O)NO)cc3)ccc2c1 | -91.4%
6 | Nc1ccccc1NC(=O)c1ccc(CNC(=O)OCc2cccnc2)cc1 | -71.7%
7 | Cc1ccc(C(=O)N(CCCN)[C@@H](c2nc3cc(Cl)ccc3c(=O)n2Cc2ccccc2)C(C)C)cc1 | -65.1%
8 | C[C@@H](NCCCc1cccc(C(F)(F)F)c1)c1cccc2ccccc12 | -78.1%
9 | Nc1nccc2c1ncn2[C@@H]1C=C(CO)[C@@H](O)[C@H]1O | -41.6%
10 | C=C1/C(=C\C=C2/CCC[C@]3(C)[C@@H]([C@H](C)CCCC(C)C)CC[C@@H]23)C[C@@H](O)C[C@@H]1O | -54.3%
11 | NC1(c2ccc(-c3nc4ccn5c(=O)[nH]nc5c4cc3-c3ccccc3)cc2)CCC1 | -42.7%
12 | O=C(O)[C@]1(Cc2cccc(Nc3nccs3)n2)CC[C@@H](Oc2cccc(Cl)c2F)CC1 | -24.5%
13 | Cc1cc(Nc2cc(N3CCN(C)CC3)nc(/C=C/c3ccccc3)n2)n[nH]1 | -74.6%
14 | NC(=O)N1CCC(CC(=O)N2CCC([C@H]3c4ncc(Br)cc4CCc4cc(Cl)cc(Br)c43)CC2)CC1 | -51%
15 | CC(=O)NCC(=O)N1[C@@H]2CC[C@H]1c1ccc(Nc3ncc(C(F)(F)F)c(NC4CCC4)n3)cc12 | -41.1%
16 | COc1cc2c(cc1-c1c(C)noc1C)ncc1[nH]c(=O)n([C@H](C)c3ccccn3)c12 | -60.5%
17 | NC(=NC1C2CC3CC(C2)CC1C3)Nc1ccc(I)cc1 (stereo not given) | -49.5%
18 | CN[C@@H]1C[C@H]2O[C@@](C)([C@@H]1OC)n1c3ccccc3c3c4c(c5c6ccccc6n2c5c31)C(=O)N[C@H]4O | -88.9%
19 | O=C1[C@H](Cc2ccc(O)cc2)N2C(=O)CCN(C(=O)NCc3ccccc3)[C@H]2CN1Cc1cccc2ccccc12 | -58.4%
20 | CC(NCCC(c1ccccc1)c1ccccc1)c1ccccc1 (stereo not given) | -64.5%

Row | Compound | cell viability activity
21 | Clc1ccc(CSC(Cn2ccnc2)c2ccc(Cl)cc2Cl)cc1 (stereo not given) | -38.7%
22 | COc1cc([C@@H]2c3cc4c(cc3[C@@H](O[C@@H]3O[C@@H]5CO[C@@H](c6cccs6)O[C@H]5[C@H](O)[C@H]3O)[C@H]3COC(=O)[C@H]23)OCO4)cc(OC)c1O | -84.4% and -59.9%
23 | CCN(CC)CCOc1ccc(Nc2ncc3cc(-c4c(Cl)cccc4Cl)c(=O)n(C)c3n2)cc1 | -86.7%
24 | C[C@@H](Oc1cc(-c2cnn(C3CCNCC3)c2)cnc1N)c1c(Cl)ccc(F)c1Cl | -97.1%
25 | COc1ccc(NC(=O)c2ccc(-c3ccc(-c4noc(C)n4)cc3C)cc2)cc1N1CCN(C)CC1 | -61%
26 | O=C(CCCCCN1C(=O)c2cccc3cccc(c23)C1=O)NO | -79.1%
27 | COc1cc(C(=O)N2CCC(N3CCN(C)CC3)CC2)ccc1Nc1ncc2c(n1)N(C)c1ccccc1C(=O)N2C | -56.1%
28 | CC(C)C[C@H](NC(=O)[C@H](Cc1ccccc1)NC(=O)c1cnccn1)B(O)O | -94.1%
29 | Cc1cc(OCc2nnc(SC3CCCC3)n2-c2cccnc2)ccc1-c1ccc(S(C)(=O)=O)cc1 | -86.4%
30 | CC1(C)CC(Oc2ccc(-c3ccc(-c4cn[nH]c4)cc3O)nn2)CC(C)(C)N1 | -77%
31 | CC1=C(C(=O)OC2CCCCC2)C(c2ccc([N+](=O)[O-])cc2)C2=C(CC(C)(C)CC2=O)N1 (stereo not given) | -27.1%
32 | COc1cc2c(cc1OC)-c1cc3nc4ccccc4nc3n1C(C)(C)C2 | -64.4%
33 | CC(C)=CCC/C(C)=C/CC/C(C)=C/CSc1ccccc1C(N)=O | -26.6%
34 | CCN(CC)C(=S)SSC(=S)N(CC)CC | -79.2%
35 | C#CCC(Cc1cnc2nc(N)nc(N)c2n1)c1ccc(C(=O)N[C@@H](CCC(=O)O)C(=O)O)cc1 (stereo not given in full) | -68.9%
36 | C[C@]12CC[C@@H]3c4ccc(O)cc4C[C@@H](CCCCCCCCC[S+]([O-])CCCC(F)(F)C(F)(F)F)[C@H]3[C@@H]1CC[C@@H]2O (stereo not given in full) | -38.7%
37 | CC[C@H](CC#N)OC(=O)N[C@@H](C)c1cccc(NC(=O)Nc2ccc(-c3cnco3)c(OC)c2)c1 | -66.2%
38 | O=C(O)/C=C/c1ccc(O)c(O)c1 | -66.6%
39 | CNC(=O)CN1CCC(Oc2cc3c(Nc4cccc(Cl)c4F)ncnc3cc2OC)CC1 | -41.9%
40 | CN(C)CCCCC(=O)Nc1ccc(NC(=S)NC(=O)c2ccc(C(C)(C)C)cc2)cc1 | -85.9%
